Most compounds without a hit are left out; they make up all but 1.6% or so of the library.
RN4220 kill – S. aureus RN4220 growth inhibition; OD600, 16 h; inhibition, % (concentration not given with the values); hit rate 0.33% among 330,000; in the data active = inhibition above about 85%;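 note: plate controls were untreated cells for no effect and reference antibiotic for full effect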
BJeLR viability – BJeLR cell viability loss; BJeLR (HRASV12) viability, CellTiter-Glo ATP luminescence, 48 h; hit rate 0.17% among 300,000; inhibition, % (no concentration beside the values); in the data active = inhibition above about 50%
CCHF vOTU inh-1 – blocks the CCHF virus ovarian tumor domain protease; hit rate 0.55% among 370,000; inhibition, % at 11.5 µM; CCHFV vOTU protease, Pep-AMC fluorescence; note: 0% = vehicle wells with enzyme and 100% = no enzyme wells
Mtb hypoxia inh – reduces hypoxia-regulated biosensor signal in M. tuberculosis; fluorescence inhibition, % (no concentration beside the values); hit rate 0.1% among 300,000; M. tuberculosis hypoxia-regulated fluorescent reporter, fluorescence; in the data active = fluorescence inhibition mostly above about 23%, no sharp cut-off; inactive = mostly below about 17%
RecA intein inh – inhibitors of M. tuberculosis RecA intein splicing | cell-free RecA intein splicing, fluorescence | hit rate 0.75% among 290,000 | inhibition, % (concentration not given with the values) | AID 2221 | P9WHJ3; in the data active = inhibition above about 30%;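 note: 0% = vehicle wells and 100% = reference inhibitor control wells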
Sa ugtP lethal – compounds lethal to S. aureus RN4220 ugtP deletion mutant | AID 1259309 | growth inhibition, % (test concentration not listed) | hit rate 0.54% among 330,000 | OD600 growth, 16 h; in the data active = growth inhibition above about 68%;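 note: plate controls were untreated wells for no effect and antibiotic for full effect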
CCHF vOTU inh-2 – confirmation of CCHF virus vOTU protease inhibitors. hit rate 17% among 1,900. Recombinant CCHFV vOTU, Pep-AMC fluorescence. inhibition, % at 11.5 µM. shares compounds with CCHF vOTU inh-1
* marks the source's active call; other numbers are inactive results; nt = no result given; ! = not active in a repeat. Cut-off read from the data, not from the text of the source, unless noted: active = inhibition above about 30%; inactive = the rest.

SMILES	RN4220 kill	BJeLR viability	CCHF vOTU inh-1	Mtb hypoxia inh	RecA intein inh	Sa ugtP lethal	CCHF vOTU inh-2
O=S(=O)(Nc1ccccc1)c1ccc(-c2cnc(C3CC3)o2)cc1	51	37	15	1	5	-2	nt
CC(C)C(=O)Nc1ccc(C(=O)N/N=C/c2cc(Br)cc(Br)c2O)cc1	nt	-11	32*	nt	-1	nt	-3
CCOc1ccc(Nc2ccc(N)c(S(=O)(=O)O)c2)cc1	14	nt	30*	21	nt	-8	8
Cc1ccc(Sc2ncnc3onc(C)c23)c(C)c1	9	nt	-9	6	nt	-3	nt
CCC(CO)NC(=O)C1C=C2c3cccc4c3c(cn4C)CC2N(C)C1 (configuration not stated)	9	nt	nt	12	nt	9	nt
CCOC(=O)C1C2COc3cc(OC)ccc3C2N2C(=O)N(c3ccc(F)cc3)C(=O)[C@]12C (some centres not stated)	5	nt	nt	2	nt	1	nt
CCOC(=O)c1cnc2cc(-c3ccc(C)cc3)nn2c1C	nt	nt	30*	nt	nt	nt	-22
COc1cccc(Oc2ccc(S(=O)(=O)N3CCCC3)cc2[N+](=O)[O-])c1	nt	4	34*	nt	0	nt	-12
O=C(N/N=C/c1ccc(-c2ccc(S(=O)(=O)Nc3ncccn3)cc2)o1)c1cc2ccccc2cc1O	nt	0	41*	nt	-47	nt	-2
COC(=O)C1=C(C(=O)OC)C2Nc3ccccc3[C@@]23CC(C(=O)OC)N(C(=O)COCc2ccccc2)C3=N1 (some centres not stated)	-1	nt	nt	0	nt	-6	nt
COc1cccc(-c2cc(C(F)(F)F)nc(N3CCOCC3)n2)c1	5	0	4	14	5	55	nt
CCCCC(CC)C(=O)Oc1ccc(O)c(C(C)(C)C)c1 (configuration not stated)	nt	-4	31*	nt	8	nt	16
O=C1c2ccccc2-c2onc3ccc(NCc4ccco4)c1c23	-5	17	nt	3	17	-23	nt
COC(=O)c1ccccc1C(=O)N1CCCC(C(=O)c2ccc(OC)c(OC)c2)C1 (configuration not stated)	2	-8	9	0	-1	6	nt
CCOC(=O)C(=O)N(C)c1c(CC)nc2c(OCCC3CCCCC3)cccn12	nt	nt	17	nt	nt	nt	nt
O=c1[nH]ncc(N/N=C\c2ccncc2)c1Cl	nt	-10	34*	nt	-5	nt	-1
Cc1ccc(Cl)cc1NC1=C/C(=N\S(=O)(=O)c2cccs2)c2ccccc2C1=O	90*!	10	96*	-7	-1	46	95*
CC(C)C(=O)NCCCc1ccccc1	1	9	10	nt	-3	-2	nt
CCCCOCCCNC(=O)C[C@H]1C[C@@]2(C(=O)OC)C(=C[C@H](COCc3ccccc3)O[C@@H]2C)N(Cc2ccc3c(c2)OCO3)C1=O	nt	nt	14	nt	nt	nt	nt
Cc1nnc(N/N=C/c2cccc(OCc3ccc(Cl)c(Cl)c3)c2)n1N	nt	0	103*	nt	74*	nt	-10
CSc1nc(N2CCOCC2)c2sccc2n1	7	8	4	-1	4	15	nt
CCOC(=O)Nc1ccc(NCc2ccc(F)cc2)nc1N	4	nt	67*	-3	nt	1	-5
N#Cc1c(N)n(-c2ccccc2N)c2nc3ccccc3nc12	9	-1	65*	9	nt	5	65*
OCCC1CC(O)C(O)[C@@]2(OCCc3ccccc32)O1 (some centres not stated)	0	nt	nt	7	nt	-4	nt
CC(C)C[C@@H](COCc1ccc(F)cc1)N1CCN(C(=O)c2cccc(C(F)(F)F)c2)CCC1=O	nt	nt	31*	nt	nt	nt	8
SMILES	RN4220 kill	BJeLR viability	CCHF vOTU inh-1	Mtb hypoxia inh	RecA intein inh	Sa ugtP lethal	CCHF vOTU inh-2
C=CCNC(=O)COC(=O)C=Cc1cccs1	4	nt	nt	2	nt	-4	nt
CCCCOC(=O)CSc1nc2c(c(=O)[nH]c(=O)n2C)n1C/C=C(\C)Cl	2	3	31*	nt	-5	3	-10
CCC(=O)N1CC2(CC(c3cccc(NC(=O)COc4ccc(Cl)cc4)c3)=NO2)CC1C(N)=O (configuration not stated)	4	nt	nt	3	nt	-1	nt
CCN(CC)C(=O)c1cccc(-c2csc(C(O)c3ccc(F)cc3)n2)c1 (configuration not stated)	nt	nt	-4	nt	nt	nt	nt
CCC(O)c1c(-c2ccccc2)nn(C)c1Cl (configuration not stated)	6	-3	31*	9	-1	-1	-16
CC(C)Cc1nc(N2CCN(C(=O)c3ccco3)CC2)c(C#N)c2c1CCCC2	-5	-1	-6	4	24	20	nt
C=CCCC(Cc1ccc(F)cc1)C(=O)OCCNC(=O)C(CC=C)CC(=O)N(CCO)Cc1ccccc1 (configuration not stated)	-3	nt	nt	-4	nt	-2	nt
COc1ccccc1/C=C1/C(=O)N(c2ccccc2)N=C1C	nt	-4	71*	nt	58*	nt	-10
COc1ccccc1C(=O)NCC(=O)NN=Cc1ccc([N+](=O)[O-])cc1	0	nt	nt	1	nt	1	nt
COC(=O)C(c1ccccc1)N(C)S(=O)(=O)c1cccc(S(=O)(=O)N(C)C(C(=O)OC)c2ccccc2)c1 (configuration not stated)	3	nt	nt	2	nt	7	nt
Cc1ccc(/C=[N+](\[O-])c2ccc(N(C)C)cc2)c2nsnc12	6	2	56*	0	1	10	-12
CCOC(=O)CSc1nc(-c2ccc(OC)cc2)ns1	14	-13	33*	8	4	12	0
CCCCCCN1C[C@H](n2cc(C3CC3)nn2)[C@@H](O)C[C@@H]1c1ccc(C)cc1	nt	nt	38*	nt	nt	nt	16
O=[N+]([O-])c1cc(Br)cc(C=Nn2cnnc2)c1O	12	nt	nt	17	nt	7	nt
O=C1C=C(c2ccccc2)CC(c2cccs2)C1n1cnc([N+](=O)[O-])c1 (configuration not stated)	0	2	8	nt	4	-4	nt
C=CCn1c(N)c(C(=O)Nc2ccc(C)c(C)c2)c2nc3ccccc3nc21	-5	6	13	7	2	-6	nt
COC(=O)[C@]12C[C@H](CC(=O)NCc3cccc(C(F)(F)F)c3)C(=O)N(CCC3=CCCCC3)C1=C[C@H](C(C)C)O[C@@H]2C1CC1	nt	nt	33*	nt	nt	nt	7
CC(C)C[C@H](NC(=O)c1nc[nH]c1C(=O)NC1CCN(C(=O)OC(C)(C)C)CC1)C(=O)OCc1ccccc1	nt	-4	31*	nt	1	nt	14
COc1cc(C(=O)Oc2ccc(C=NNC(=O)c3ccncc3)cc2)cc(OC)c1OC	0	nt	nt	19	nt	8	nt
CCOC(=O)c1c(NC(=O)/C=C/C(=O)O)sc(C)c1-c1ccc(C(C)(C)C)cc1	11	4	45*	7	nt	30	16
CCCCOCCCNC(=O)C[C@H]1C[C@@]2(C(=O)OC)C(=C[C@H](C(C)(C)C)O[C@@H]2C)N(Cc2cccc3ccccc23)C1=O	nt	nt	35*	nt	nt	nt	5
COC(=O)c1c(C)oc2c1cc(NS(=O)(=O)c1ccc(C(=O)O)cc1)c1ccccc12	5	4	38*	13	20	11	-8
CCCCCCCCCCCCCCCC[n+]1ccccc1	100*	nt	38*	14	nt	100*	37*
